# Experimental data taken from PubChem BioAssay AID504692 (The Scripps Research Institute Molecular Screening Center, 2011).
# About 2,000 (0.59%) of roughly 340,000 compounds were called active. What follows is part of a selection rich in actives, with near analogues and random picks from the rest. A number with no mark means an inactive call. Rule as the data show it: active = activation mostly above about 9.5% (no sharp cut-off); inactive = mostly below about 7.6%.
# Target: 5-hydroxytryptamine receptor 5A (Homo sapiens) (UniProt P47898)
# Experiment: activation of human 5-HT5A receptor – cell-based, luminescence, full-deck HTS, counter-screen for OPRM1-OPRD1 heterodimer agonist project, primary screen (AID 504692);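 also: 0% = cells with vehicle only and 100% = reference agonist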
# Conditions: HTR5A agonist assay, at 9.3 µM, hits give high values
# Chain of 5-hydroxytryptamine receptor 5A (Homo sapiens) (P47898 whole entry, looked up): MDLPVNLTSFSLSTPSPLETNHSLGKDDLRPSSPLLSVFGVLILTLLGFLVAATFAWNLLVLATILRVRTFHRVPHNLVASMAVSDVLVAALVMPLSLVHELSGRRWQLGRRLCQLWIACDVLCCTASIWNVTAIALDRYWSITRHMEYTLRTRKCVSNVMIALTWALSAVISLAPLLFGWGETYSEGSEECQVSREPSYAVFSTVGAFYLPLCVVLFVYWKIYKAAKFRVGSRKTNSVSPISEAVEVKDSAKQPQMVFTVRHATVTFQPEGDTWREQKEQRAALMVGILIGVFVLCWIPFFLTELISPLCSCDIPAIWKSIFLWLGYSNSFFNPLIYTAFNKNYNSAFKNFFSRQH
row,SMILES,activation
1,O=C(COc1ccc(-n2cnnn2)cc1)Nc1ccccc1Cl,5.09%
2,CCC(=O)Nc1ccc(C(=O)Nc2cc(C)on2)cc1,6.16%
3,CC(=O)N1CCN(S(=O)(=O)c2ccc(C)c([N+](=O)[O-])c2)C1C(C)C (configuration not stated),0.82%
4,CCOC(=O)C1C(c2ccc(O)cc2)NC(=O)NC1(O)C(F)(F)F (configuration not stated),3.08%
5,Cc1cc(C)cc(C(=O)N(CCc2ccccc2)C2=CC3CCC(C2)N3C)c1 (configuration not stated),7.8%
6,CC(=O)c1cccc(OCc2cc(C(=O)NC(C)Cc3cccnc3)no2)c1 (configuration not stated),2.99%
7,CCc1ccc(CNC(=O)C2CCN(c3nnc(C)c4c(C)n(-c5ccc(C)cc5)nc34)CC2)cc1,11.9% (active)
8,O=C(Nc1nc(-c2ccco2)c(-c2ccco2)s1)c1ccco1,5.45%
9,CCSc1nnc(-c2cc3c(s2)-c2ccccc2CC3)o1,-1.94%
10,CC(NC(=O)c1cc(-c2ccccc2)on1)c1ccccc1 (configuration not stated),18.9% (active)
11,O=C(Nc1cccc(S(=O)(=O)N2CCCCC2)c1)c1cncc(Br)c1,0.4%
12,O=C1CCCC2=C1C(c1cccs1)n1nc(SCc3ccccc3)nc1N2 (configuration not stated),1.85%
13,CCn1c(C(C)C)n[nH]c1=S,1.98%
14,O=S(=O)(NC1CCCC1)c1ccc(-n2cnnn2)cc1,4.29%
15,CCCN1C(=O)C(NS(=O)(=O)c2ccc(N)cc2)(C(F)(F)F)C(C(=O)OC)=C1C (configuration not stated),-4.18%
16,C/C(=N\NC(=O)CSc1nc2ccccc2c(=O)n1-c1ccccc1C)c1cccs1,9.42%
17,COC(=O)c1c(-c2ccsc2)oc2ccc(-c3cc(OC)c(OC)c(OC)c3)cc12,6.62%
18,COc1ccc(N)c(C)c1,0.27%
19,O=C(COc1ccccc1)N1CCN=C1SCc1cccc(F)c1,8.07%
20,CCN(CC(=O)Nc1cccc(S(=O)(=O)N2CCCCC2)c1)Cc1ccccc1,15.5% (active)
21,CC(=O)N1CCN(c2ccccc2NC(=S)NC(=O)c2cc3ccccc3o2)CC1,16.4% (active)
22,Cn1c(CCC(=O)Nc2ccccc2F)nnc1SCC(=O)Nc1ccccc1Cl,-0.17%
23,CCOc1cc(N2CCOCC2)c(OCC)cc1NC(=O)C1=NN(c2cccc(C)c2)C(=O)CC1,11.3%

row,SMILES,activation
1,COc1c(N2CCN(C(=S)Nc3ccccc3F)C(C)C2)c(F)cc2c(=O)c(C(=O)O)cn(C3CC3)c12 (configuration not stated),-0.11%
2,OCCC1CN(Cc2cccc(OC3CCCC3)c2)CCN1Cc1ccsc1 (configuration not stated),0.37%
3,Cc1ccc(Cn2c(SCC(=O)N/N=C/c3ccccc3OCC(=O)O)nc3ccccc32)cc1,13.2% (active)
4,COc1ccccc1N(C)S(=O)(=O)c1ccc(C(=O)NC2CCCCCC2)cc1,2.54%
5,CCOc1cc(/C=C2/N=C(c3ccc(C(C)(C)C)cc3)OC2=O)cc(Cl)c1OS(C)(=O)=O,13.3% (active)
6,CCOC(=O)c1cnc2sccn2c1=O,21% (active)
7,N#CCCN(C(=O)COC(=O)c1ccc2c(c1)OCCO2)c1ccccc1,5.45%
8,COC(=O)CSc1nnc(-c2cccnc2)o1,0.3%
9,COc1cccc(OC)c1C(=O)N1CCN(Cc2cccnc2)CC1,3.95%
10,COc1cc2c(-c3ccc4c(c3)OCO4)c(-c3ccsc3)oc(=O)c2cc1OC,15.3% (active)
11,Cc1cccc(N2CCN(C(=O)CCS(=O)(=O)c3ccc4c(c3)NC(=O)C(C)S4)CC2)c1C (configuration not stated),2.41%
12,COc1ccc(NC(=O)COC(=O)c2ccc(NS(=O)(=O)/C=C/c3ccccc3)cc2)cc1,-1.75%
13,CN(Cc1ccco1)S(=O)(=O)c1nnc(NC(=O)c2ccccc2)s1,2.57%
14,CCOc1ccc(C(=O)Nc2ccc(S(=O)(=O)Nc3cc(C)on3)cc2)cc1,5.44%
15,COc1cccc(CNCc2ccc3c(c2)OCO3)c1,9.7%
16,O=C(COc1ccc(S(=O)(=O)Nc2cccc(C(F)(F)F)c2)cc1)N1CCOCC1,1.4%
17,O=C(CCS(=O)(=O)c1cccc2nsnc12)N1CCN(c2ccccc2F)CC1,5.73%
18,CC1Cc2ccccc2N1S(=O)(=O)c1cccc(C(=O)NCC(c2ccco2)N2CCCC2)c1 (configuration not stated),2.58%
19,CCOC(=O)c1c(/N=C/c2cc(C)ccc2O)sc2c1CCC2,3.38%
20,CCCOc1ccc(C(=O)CCC(=O)OC(C)C(=O)Nc2ccc(NC(C)=O)cc2)cc1 (configuration not stated),2.99%
21,O=C(CC(O)(C(F)(F)F)C(F)(F)F)Nc1ccc(Cl)c(Cl)c1,20.1% (active)
22,CCOC(=O)CNC(=O)CSc1nnc(-c2cccc(OC)c2)n1CC,1.82%
23,COc1ccc(CCn2ccc(O)c(Cc3ccc(Cl)cc3Cl)c2=O)cc1OC,-0.18%

row,SMILES,activation
1,CCN(CC)CCNC(=O)CCCCCn1c(=O)[nH]c2cc(C(=O)OC)ccc2c1=O,1.57%
2,O=C(OC12CC3CC(CC(C3)C1)C2)c1ccc(NCc2cc(O)ccc2O)cc1,21.4% (active)
3,CCOc1ccc(NC(=O)c2cc(C)nc3ccccc23)cc1,6.43%
4,CC(NC(=S)NNS(=O)(=O)c1ccc(C(C)(C)C)cc1)c1ccccc1 (configuration not stated),-3.78%
5,Cc1ccc(NS(=O)(=O)c2cccs2)cc1S(=O)(=O)N1CCCCCC1,0.15%
6,CCOC(=O)c1c(NC(=O)Cn2nc(C(F)(F)F)cc2C)sc2c1CCC2,12.1% (active)
7,O=C(COc1ccccc1Cl)Nn1cnnc1,0.57%
8,CN(C)CCCO/N=C(\c1ccccc1)c1ccncc1,7.85%
9,COc1ccc(Nc2cc(=O)oc3ccccc23)cc1,2.95%
10,COc1ccc(CCNC(=O)C(Sc2ccccn2)c2ccccc2)cc1OC (configuration not stated),2.72%
11,O=C(OCC(=O)N1CCCCCC1)c1cnc(Cl)c(Cl)c1,-5.36%
12,Cc1ccc(NC(=S)NC(NC(=O)Cc2cccc3ccccc23)C(Cl)(Cl)Cl)cc1 (configuration not stated),26.7% (active)
13,COc1ccc(C)cc1S(=O)(=O)NCCc1ccccc1,1.84%
14,COc1ccccc1CNS(=O)(=O)CC12CCC(CC1=O)C2(C)C (configuration not stated),-5.29%
15,Cc1cccc(CCNS(=O)(=O)c2ccc3c(c2)NC(=O)CO3)c1,-0.45%
16,Cc1ccc2[nH]cc(CCCN3C(=O)c4ccccc4C3=O)c2c1,-1.1%
17,COc1cc(-c2c(-c3ccc4c(c3)OCO4)noc2C)ccc1F,-0.29%
18,O=C(CCl)N(Cc1cccc([N+](=O)[O-])c1)c1cccc(Cl)c1,40.9% (active)
19,Cc1ccc(CCC(=O)Nc2ncc(Cc3cc(Cl)ccc3Cl)s2)o1,17.4% (active)
20,CN(C)/C=C/C(=O)c1cnc2sccn2c1=O,0.28%
21,C[C@H]1[C@H]2c3nc4ccccc4n3C[C@H]1ON2C1CCCCC1,1.56%
22,O=C(NC1CC2CCCC(C1)N2C(=O)N1CCCCC1)C1CCCCC1 (configuration not stated),2.7%
23,COc1cccc2sc(N(CCCN(C)C)C(=O)CCS(=O)(=O)c3ccccc3)nc12,8.64%

row,SMILES,activation
1,C=C(C)CSc1nnc(-c2ccc(C)cc2)n1N,-0.48%
2,O=S(=O)(c1ccc(Sc2nnc3ccccn23)nc1)N1CCOCC1,2.94%
3,Cc1ccc(S(=O)(=O)N(CC(=O)NCCSC2CCCCC2)c2ccccc2F)cc1,2.64%
4,COc1ccc(COC(=O)NC(C(=O)O)c2ccccc2)cc1 (configuration not stated),-0.04%
5,COC(=O)c1ccc(NCc2cc(O)ccc2O)cc1,6.1%
6,CCOc1ccc(NC(=O)c2nc(SCC)ncc2Cl)cc1,11.8% (active)
7,CCc1nn(CCCC(=O)Nc2ccc(C)cc2C)c(=O)c2cc3occc3n12,0.19%
8,COC(=O)c1cc(S(=O)(=O)N2CCN(c3cc(C)ccc3C)CC2)c[nH]1,14.8% (active)
9,Clc1ccc(CN2CCCCCC2)cc1Cl,1.18%
10,COC(=O)C1=C(O)/C(=C/c2ccc(OCC(=O)Nc3ccccc3)cc2)N=C1C,-2.15%
11,O=C(Nc1cccc(F)c1)[C@@H]1CCCN1,0.12%
12,NC(=O)c1ccc(N2CCOCC2)nc1,5.3%
13,O=C(CN(c1ccccc1)S(=O)(=O)c1ccc(Cl)cc1)Nc1ccccc1C(=O)N1CCCC1,-0.02%
14,COc1ccc(Cl)cc1NC(=O)CN(C)C(=O)c1cc(-c2cccs2)nn1-c1ccccc1,-7.03%
15,Cc1ccc(C(=O)N2CC(=O)Nc3ccccc32)o1,-6.07%
16,CC1(C)C2CCC1(CS(=O)(=O)NCCc1c[nH]c3ccccc13)C(=O)C2 (configuration not stated),41.5% (active)
17,O=S(=O)(NN=C1CCCCCCC1)c1ccc(Br)cc1,9.89% (active)
18,CN(Cc1ccccc1)C(=O)c1cccc(C(=O)N(C)Cc2ccccc2)c1,-0.63%
19,COc1ccc(Cl)cc1NC(=O)C(C)N1CCc2ccccc21 (configuration not stated),1.38%
20,CCc1c(Nc2ccccc2Cl)nc(N)[nH]c1=O,-3.6%
21,COc1ccc(CNC(=O)CN(Cc2ccccc2Cl)C(=O)c2csnn2)cc1,0.86%
22,CC(CCn1cccn1)NC(=O)CCc1nnc(CCc2ccccc2)o1 (configuration not stated),4.98%
23,O=C(COC(=O)c1n[nH]c2ccccc12)Nc1ccccc1Br,-1.79%
